# Source: PubChem BioAssay
# SDO1 yeast rescue – restores growth of sdo1-depleted yeast | S. cerevisiae sdo1-depleted JHY4D growth rescue, OD600 30 h; active compounds read high; pdr5 snq2 efflux-pump mutant strain | z-score at 10 µM | 140,000 compounds, 0.21% hits;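 active = z-score above 3 at both the 24 hr and the 30 hr optical density reads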;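 note: z-score against mean and SD of all compound wells on the same plate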
# sEH inh – blocks human soluble epoxide hydrolase activity; AID 707; 91,000 compounds, 0.34% hits; inhibition, % at 2 µM; recombinant human sEH enzymatic activity assay; in the data active = inhibition above about 80%
# Target sequence (P34913 whole entry, looked up): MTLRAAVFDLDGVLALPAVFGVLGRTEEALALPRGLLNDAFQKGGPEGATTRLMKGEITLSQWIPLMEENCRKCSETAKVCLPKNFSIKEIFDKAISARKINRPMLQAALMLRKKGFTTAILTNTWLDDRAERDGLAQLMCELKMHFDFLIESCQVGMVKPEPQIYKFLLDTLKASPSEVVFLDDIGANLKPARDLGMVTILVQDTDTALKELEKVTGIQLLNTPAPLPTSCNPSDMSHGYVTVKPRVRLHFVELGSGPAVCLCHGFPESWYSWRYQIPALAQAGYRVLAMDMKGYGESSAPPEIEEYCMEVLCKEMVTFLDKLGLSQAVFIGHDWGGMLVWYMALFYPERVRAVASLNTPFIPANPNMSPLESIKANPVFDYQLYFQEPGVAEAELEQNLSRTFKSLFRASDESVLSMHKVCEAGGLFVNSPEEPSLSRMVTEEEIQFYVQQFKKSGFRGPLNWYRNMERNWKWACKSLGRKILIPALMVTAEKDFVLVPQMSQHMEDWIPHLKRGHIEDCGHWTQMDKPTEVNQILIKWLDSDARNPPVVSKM
# MRP resist rev – compounds reversing MRP-mediated drug resistance; H69AR cells + 2 uM doxorubicin, CellTiter-Glo, 72 h; differential viability (reversal), % at 10 µM; 85,000 compounds, 0.04% hits;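 active = viability drop by adding the cancer drug above about 55%, with treated viability meeting a 40% cutoff, limit read from the data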;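 note: viability without doxorubicin minus viability with 2 µM doxorubicin for each compound; larger differential means the compound sensitizes cells more to doxorubicin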
# Measles CPE – protection of cells from measles virus | Measles virus-infected cells, CPE protection, absorbance | protection (pct of control), % at 4 µM | 140,000 compounds, 1.5% hits | AID 841; in the data active = protection mostly above about 24%, no sharp cut-off; inactive = mostly below about 26%
# MRP-1 activ – MRP-1 activation; H69AR cells + doxorubicin, viability rescue, CellTiter-Glo; viability increase, % at 10 µM; 140,000 compounds, 0.61% hits; AID 799;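 active = viability gain under doxorubicin at or above a set limit, the compound median plus 3 SD, cut at about 4.7% in these data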;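 note: MRP-1 overexpressing cells given doxorubicin 25 µM after compound pretreatment; 18-22 h compound pretreatment then 72 h with doxorubicin before readout; 0% = doxorubicin-only wells and 100% = vehicle-treated cells without doxorubicin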
# sEH activator – increases human soluble epoxide hydrolase activity; P34913; 91,000 compounds, 0.04% hits; activation, % at 2 µM; purified human sEH enzymatic activity, activator screen; in the data active = activation above about 37%
# * marks the source's active call; other numbers are inactive results; x = not tested or not shown; [ ] = dose if it differs, or a comment. Hits are enriched below; roughly 2.5% of the tested compounds scored in any of these assays.
SMILES,SDO1 yeast rescue,sEH inh,MRP resist rev,Measles CPE,MRP-1 activ,sEH activator
CCCn1c(SCC(=O)N2CCCC2)nc2c1c(=O)n(C)c(=O)n2C,1.1,x,2,3,0,x
O=C(Cn1cnc2ccc(Cl)cc2c1=O)c1cccs1,-0.31,-4,x,52*,-4,3
Cc1cc(C)n(-c2ccc(C(=O)OCC(=O)NC(c3ccccc3)c3ccccc3)cc2)n1,0.31,x,x,51*,0,x
CCCCC(=O)NC(=S)NNS(=O)(=O)c1ccccc1,-0.09,x,x,42*,-1,x
N#Cc1nc(COc2cccc(Cl)c2)oc1N1CCCC1,-2.8,-2,11,6,-2,0
COc1ccc(Cc2nc(C(=O)Nc3ccccc3)cs2)cc1,-1.4,14,15,66*,1,-16
O=C(NCc1ccc(Cl)cc1)C1CCCN(S(=O)(=O)c2cnc[nH]2)C1 (stereo not given),0.2,21,-5,4,1,-20
O=C(NCc1ccccc1)c1cccc(COc2ccccc2Cl)c1,-1.3,24,x,17,0,-22
COc1ccc(NC(=O)C(NC(=O)c2ccc(=O)[nH]c2)c2ccc(C)cc2)cc1 (stereo not given),0.26,x,x,33*,-1,x
CCS(=O)(=O)c1ccc(C(=O)Nc2ccccc2)c(Cl)c1Cl,-0.54,x,x,89*,2,x
O=C(O)C1CC(=O)N(Cc2ccccc2)C1 (stereo not given),-0.04,1,-4,4,1,-4
COc1cc(/C=C/C(=O)NC(C)C)ccc1OCc1ccccc1,0.38,x,x,88*,-1,x
CC(C)(C)NC(=O)NC(=O)COC(=O)c1cc(=O)[nH]c2ccccc12,0.43,9,1,35*,-1,-7
CCCn1nnnc1-c1cccc(Cl)c1,0.74,-13,x,61*,-2,14
CCCNC(=O)Cn1c(=O)oc2ccccc21,0.62,-15,0,3,-2,12
COc1ccc(OC)c(NC(=O)CSc2ccc3ccccc3c2)c1,-0.15,-4,7,8,-2,5
CCOc1ccc(OCCCCOc2ccccc2C(C)=O)cc1,-0.32,x,x,37,1,x
CCc1ccc2oc(-c3cccc(NC(=O)c4cccnc4)c3)nc2c1,-1.3,5,43,8,-3,-1
CC(C)=CCCC(C)NC(=O)NC1CCCCC1 (stereo not given),0.59,91*,-1,27*,0,-90
CC(=O)Nc1ccc(Cl)cc1C(=O)O,1.2,-2,-8,8,-1,2
Cc1ccc(OCc2nnc(SCC(=O)O)n2N)cc1,1.4,-5,4,40*,-2,5
Cc1ccc(C(=O)N2CCN(C3c4cccc5cccc(c45)C3NS(=O)(=O)c3ccccc3)CC2)cc1 (stereo not given),-0.75,21,21,55*,-5,-19
CCOC(=O)N1CCN(c2nc(-c3ccco3)cc(C(F)(F)F)n2)CC1,0.32,x,5,3,-1,x
Cc1ccc(CN2CCN(Cc3ccccc3C(F)(F)F)CC2)cc1,-0.09,7,x,5,-2,-6
CCc1cc(-c2n[nH]c(=S)n2N)n(C)n1,1.3,-2,x,21,-2,2
SMILES,SDO1 yeast rescue,sEH inh,MRP resist rev,Measles CPE,MRP-1 activ,sEH activator
Cc1nc(/N=C(\N)NC(=O)N2c3ccccc3Sc3ccccc32)nc2ccccc12,-0.06,x,x,2,6.5*,x
COc1ccc2c(C(=O)CN3CCN(c4ccccc4)CC3)c[nH]c2c1,-0.21,8,-6,28*,-4,-10
Cc1cc(C(=O)N/N=C/C=C/c2ccc3c(c2)OCO3)n[nH]1,-0.37,3,x,25*,-2,-2
CCCCOc1ccc(C(=O)N/N=C/c2cn[nH]c2-c2ccc(OC)c(OC)c2)cc1,-0.32,x,x,36,0,x
COc1ccc(-n2c(C)n[nH]c2=O)cc1,-0.42,6,x,68*,0,-5
N#CCSc1nnc(COc2ccc3ccccc3c2)o1,-1.2,-6,-8,46*,-2,5
CN(C)[C@@H]1CCC[C@@H]1OC(=O)C(c1ccccc1)c1ccccc1,0.48,x,x,10,-1,x
CCn1cc(S(=O)(=O)CC(=O)N2CCc3ccccc32)c2ccccc21,x,x,0,x,x,x
COC(=O)C1=C(N)c2c(F)cccc2C1(C#N)c1ccc(F)cc1 (stereo not given),0.07,-2,2,6,-2,1
N#Cc1ccc(NC(=O)COC(=O)CNC(=O)C2CCCCC2)cc1,0.26,10,16,5,-2,-8
N#CCCN1CCN(S(=O)(=O)c2ccc(S(=O)(=O)NC3CCCC3)cc2)CC1,0.61,-9,5,40*,-1,9
C/C(=N\NC(=O)CC(C)C)c1ccc(N2CCCCC2)cc1,1.1,x,x,13,-1,x
CCN(CC)C(=O)N1c2ccccc2C=Cc2ccccc21,-0.35,4,37,57*,-1,-6
CCC(C)NS(=O)(=O)c1ccc(NC(=O)C(Sc2ccccc2)c2ccccc2)cc1 (stereo not given),-0.56,x,x,32*,-6,x
CN(C)S(=O)(=O)c1cccc(NC(=O)COC(=O)CCSc2ccc(Cl)cc2)c1,0.7,x,x,6,-1,x
COc1ccc(/C=N/Nc2cc(OC)ncn2)cc1,0.07,x,x,x,5.4*,x
O=C(CCSc1ccc(Cl)cc1)N1CCCCCC1,-0.36,-1,x,31*,2,2
COc1ccccc1NS(=O)(=O)c1cccc(C(=O)N/N=C(\C)c2ccc(-n3ccnc3)cc2)c1,0.38,82*,x,5,-3,-82
O=C(NC(=S)N1CCCc2ccccc21)c1ccc(Cl)cc1,0.15,x,x,23,-5,x
Cc1noc(C)c1CSc1nc2sc3c(c2c(=O)n1C)CCCC3,-1.6,-2,0,96*,-2,2
CCN(CC)c1ccc(NC(=O)COc2ccc(C)cc2)cc1,x,x,18,x,x,x
O=C(CCN1C(=O)c2ccccc2S1(=O)=O)Nc1nc2c(s1)CCCC2,-0.62,6,30,24*,-3,-6
COc1ccc2c(Cl)c(-c3nnc4n3CCCCC4)sc2c1,-1.3,x,8,43*,-1,x
C=CCNC(=O)c1onc(CSc2cc(C)ccc2C)c1C(=O)O,-0.15,4,x,34*,-1,2
COCCCNC(=O)CC(NS(=O)(=O)c1ccc(Cl)cc1)c1ccc(OC)cc1 (stereo not given),-0.18,-17,2,8,-1,14
N#Cc1c(-c2cccs2)nc(SCC(=O)c2cccs2)[nH]c1=O,0.16,-8,x,20,5.6*,8
O=C(CC(NC(=O)C(F)(F)F)c1ccccc1)Nc1nnc(CCc2ccccc2)s1 (stereo not given),-0.87,x,x,17,9.3*,x
CCOC(=O)c1ccc(-n2c(N)c(C(=O)NCc3ccco3)sc2=S)cc1,0.96,27,13,51*,-5,-27
